# ALR inh – inhibitors of human sulfhydryl oxidase ALR; purified ALR, DTT oxidation, H2O2 HRP-luminol luminescence; AID 485317; inhibition, % (concentration not given with the values); actives 3.8% (n = 290,000);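 active = mean replicate inhibition above about 79%, with every replicate also reaching it, limit read from the data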
# VLA-4 inh – inhibition in a human VLA-4 binding assay; P13612; VLA-4 expressing cells, ligand binding flow cytometry; inhibition, % (about 7 µM as worked out from the volumes in the protocol); actives 0.2% (n = 330,000); AID 2557; in the data active = inhibition above about 50%
# A1 inh – inhibitors of the anti-apoptotic protein A1, read as caspase activation. MEF A1-2A-BIM cells, Caspase-Glo 3/7 luminescence, 3 h; percent of clofoctol response, vehicle zero. caspase activation, % (no concentration beside the values). actives 0.066% (n = 330,000). AID 2462;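 active = over half of replicate activation scores above 10%, or exactly half above 10 with the replicate mean above 10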
# AHR activator – activates the human aryl hydrocarbon receptor; AID 2796; activation, % at 5 µM; P35869; actives 2.5% (n = 320,000); AHR-responsive luciferase reporter cells, luminescence; in the data active = activation above about 47%;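 note: 0% = vehicle wells and 100% = reference agonist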
# SUMO Mot1 rescue – SUMOylation pathway inhibition by Mot1-301 growth rescue; growth rescue, % at 18.8 µM; actives 1% (n = 320,000); S. cerevisiae Mot1-301 growth rescue, ATP luminescence, 38.5C; percent above DMSO median, 100 means doubled;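 active = every valid replicate shows activation above 250% relative to neutral control wells; inactive = the rest, any valid replicate at or below 250%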;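 note: OY570 slx delta 5 strain wells were the positive control but not used for scaling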
# Efflux pump inh – blocks antifungal efflux pumps in multiplex yeast assay; S. cerevisiae Candida pump triplex, Nile Red efflux; inhibition, % at 10 µM; actives 0.44% (n = 330,000);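 active = plate passing quality check with inhibition over a set limit, or well fluorescence over plate mean plus 4 SD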;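 note: Nile Red retained in pooled yeast measured as flow cytometry median fluorescence; 0% = buffer negative control and 100% = Enniatin B positive control; higher means more Nile Red kept so more efflux inhibition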
# Starred values were filed as active, the others as inactive; · = no result shown. This is a sample that favours compounds with a hit; in the whole collection about 7.2% have one here.
SMILES,ALR inh,VLA-4 inh,A1 inh,AHR activator,SUMO Mot1 rescue,Efflux pump inh
Clc1cncc(Cl)c1N/N=C/c1ccccc1,-5.4,6.7,-2.3,38.8,-10.0,0.0
COC(=O)c1ccc(N2C(=O)C3CC=CC(C)C3C2=O)cc1 (stereo not given),-0.6,-0.1,-0.3,-0.5,-12.3,0.0
O=C(Nc1c(Cl)cc(Cl)cc1C(=O)NCCN1CCOCC1)c1cccc([N+](=O)[O-])c1,99.4*,8.8,-0.3,7.0,8.4,0.1
CCc1ccc(OCC(=O)Nc2cc(S(=O)(=O)CC)ccc2O)cc1,0.0,-2.0,-0.4,-1.1,-6.3,0.2
O=C(CSc1nccc(=O)[nH]1)N1CCOCC1,-4.0,14.8,0.0,-2.8,15.2,0.1
Cc1cc(-c2nnc(SCC(=O)Nc3nc(-c4ccc(Cl)cc4)cs3)o2)no1,99.0*,6.3,1.0,5.5,-7.6,0.0
COC(=O)C1=C(C)N(C)C(=S)N(C)C1c1cccc(Br)c1 (stereo not given),-3.5,3.5,0.5,1.1,10.9,0.0
Cc1cc(-c2ccccc2)nc2[nH]n(-c3ccccc3)c(=O)c12,99.0*,-14.6,0.5,7.3,-3.5,-0.2
c1ccc(-c2noc(CSc3nc4ccccc4o3)n2)cc1,86.3*,16.7,-1.5,1.9,1.2,-0.2
CSc1nsc(/C=C/Nc2ccc(C(=O)O)cc2)c1C#N,-31.6,-20.5,-0.8,10.4,-10.8,-0.1
COc1ccc2c(-c3cnc(N4CCOCC4)nc3)c(-c3ccc(S(C)(=O)=O)cc3)sc2c1,0.7,-0.9,-1.8,2.1,-4.1,0.4
CS(=O)(=O)c1ccc2nc(NC(=O)CN3CCN(Cc4ccccc4)CC3)sc2c1,-4.4,5.9,0.5,8.4,-4.9,0.4
CCn1cc(-c2ccccc2)c(C(=O)O)c1-c1ccc(OC)cc1,84.6*,20.4,0.8,58.0*,-4.5,0.1
CC(C)COP(=O)(c1ccc(N(C)C)cc1)C(O)c1ccc(N(C)C)cc1 (stereo not given),98.1*,0.9,-1.3,11.2,-6.0,-0.3
COc1ccc(N=c2scc(C)n2CCCN2CCCC2=O)cc1,99.7*,7.8,-1.0,1.6,2.1,0.1
COc1ccccc1N1CCN(/N=C(\C)c2ccc(O)cc2)CC1,98.9*,1.1,-0.9,-0.1,0.1,-0.1
O=C(COC(=O)/C=C/c1ccc(S(=O)(=O)N2CCOCC2)cc1)NCc1ccc(F)cc1,4.7,14.7,-0.7,-2.0,306.8*,0.0
Nc1ccc(-c2nc3ccccc3[nH]2)cc1,98.1*,-2.8,-7.4,17.1,0.7,-0.1
Oc1ccccc1-c1cc(-c2ccc(F)cc2)n[nH]1,1.4,9.8,-4.7,74.3*,-11.8,-0.2
C[C@@H]1CCCCCCCCC(=O)OCCN(C(=O)OC(C)(C)C)[C@H](C)CCCCCCCCC(=O)OCCN(C(=O)OC(C)(C)C)[C@H](C)CCCCCCCCC(=O)OCCN(C(=O)OC(C)(C)C)[C@H](C)CCCCCCCCC(=O)OCCN1C(=O)OC(C)(C)C,-1.7,11.5,-0.3,-0.2,-10.3,0.4
CC1=NN2C(=N)/C(=C\c3cc(C)n(Cc4ccccc4)c3C)C(=O)N=C2S1,97.4*,-0.8,-0.4,2.8,-43.1,0.2
Cc1[nH]c(C)c(S(=O)(=O)N2CCN(c3cccc(Cl)c3)CC2)c1C(=O)N1CCCCC1,1.0,-1.0,0.1,23.3,-22.2,-0.1
CCN(CC)C(=N)/C(C#N)=N/Nc1ccccc1,86.5*,25.0,0.3,14.6,16.2,0.1
Fc1ccc(-c2nc3ccccc3[nH]2)cc1,·,2.5,-8.1,17.6,-9.4,-0.1
Cc1onc(-c2c(F)cccc2Cl)c1C(=O)Nc1cccc(S(=O)(=O)NC2=NCCC2)c1,1.8,14.9,-0.6,1.0,-10.6,-0.1
COc1ccccc1NC(=S)N(Cc1ccco1)Cc1cc2cc(C)cc(C)c2[nH]c1=O,-5.5,3.2,-1.0,71.7*,396.8,0.1
Cc1ccc2ccc(S(=O)(=O)NCc3ccccn3)cc2c1,0.6,12.1,1.0,3.2,-6.0,0.1
O=C(CCCN1C(=O)/C(=C/c2ccccc2OC(F)F)SC1=S)Nc1cccnc1,·,-5.1,0.1,6.0,21.6,-0.1
CC(NC(=O)C(=O)N1CCOCC1)C(c1cccs1)N1CCN(c2ccc(F)cc2)CC1 (stereo not given),98.4*,2.6,0.2,-3.4,-0.2,-0.1
CC(C)CCCN1C(N(C)C)=NC[C@@H]1C,·,15.5,0.9,1.3,8.0,-0.1

# Compound activity (PubChem BioAssay)
